This note sets out measurements from PubChem BioAssay AID588335 (The Scripps Research Institute Molecular Screening Center, 2011).

SMILES strings stand for the structures. The whole screen tested about 360,000 compounds, of which about 4,500 (1.2%) were called active. What follows is part of a selection rich in actives, with near analogues and random picks from the rest. A number with no mark means an inactive call. Cut-off read from the data, not from the text of the source: active = inhibition above about 30%; inactive = the rest.

A short description of this assay: inhibition of GDH and TPI enzymes – biochemical, absorbance, full deck, artefact control for M. tuberculosis FBA inhibitor project, primary screen (AID 588335).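 Note: 0% = DMSO wells and 100% = wells lacking the enzyme.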 Conditions: GDH-TPI coupled enzyme counterscreen, NADH absorbance; at 4.8 µM; hits give high values. A general note: Counterscreens check selectivity or assay interference.
A word on the inhibition: it is the drop in the measured response relative to a control, in per cent. For `CCSc1nc2c(c(=O)[nH]1)C(c1cccnc1)C(C(=O)OC(C)C)=C(C)N2` (centres undefined), the inhibition is 0.91%.
Next, `CC1Cc2ccccc2N1C(=O)c1cc2sccc2n1Cc1ccccc1` (centres undefined): -0.44%; `CCOc1ncccc1C(=O)N(C)CC(=O)Nc1ccc(F)cc1`: -5.34%; `Cc1ccc(C(=O)N[C@H](C(=O)N2CCN(c3ncccn3)CC2)C(C)C)cc1`: 4.42%.
To `CN(C)/C=C1/C(=O)Nc2ccccc21` belongs 36.4% (active); to `COc1cc2c(cc1OC)/C(=C/C(=O)c1ccc(NC(C)=O)cc1)NCC2`, 14%.
As for `Cc1ccc(S(=O)(=O)NCc2cn3ccsc3n2)c(C)c1`, the inhibition is 7.83%.
Next, `COc1ccccc1NC(=O)CSc1nc2sc3c(c2c(=O)n1-c1ccccc1)CCN(C)C3`: 33.1% (active); `O=[N+]([O-])c1ccc2oc(-c3cccc(O)c3)nc2c1`: 15.8%.
`COc1ccc(N2CCN(CCNC(=O)c3nnc(Cc4c(F)cccc4Cl)o3)CC2)cc1`: the inhibition was 5.33%.
On to `Cn1c(-c2ccc(C(=O)c3ccccc3)s2)nc2ccccc21`, for which the inhibition is 38.1% (active).
Next, `COc1ccc(/C=N/Nc2cc(N3CCOCC3)nc(C)n2)c(OC)c1`: 68.5% (active); `COc1ccc(C)cc1N(C(=O)Cn1nnc(-c2ccc(C)o2)n1)C(C(=O)NC1CCCC1)c1ccncc1` (centres undefined): -13.4%.
As for `CCC1S/C(=N/N=C/c2ccco2)NC1=O` (centres undefined), the inhibition is 48.7% (active).
With `CN(CC(O)COc1ccc(S(=O)(=O)N2CCOCC2)cc1Cl)C1CCCCC1` (centres undefined), the inhibition is -2.47%.
To `Cc1ccc(C)c(NC(=O)NNC(=O)c2ccc3ccccc3c2O)c1` belongs 12.5%; to `CC(=O)N1CCc2cc(Br)cc(S(=O)(=O)CCC(=O)Nc3c(C)n(C)n(-c4ccccc4)c3=O)c21`, 0%.
To `Cc1ccc2c(c1)C1C[N+](C)(CC(=O)c3ccccc3)CCC1N2C(=O)c1ccccc1Cl` (centres undefined) belongs -8.62%; to `CSc1ncccc1C(=O)Nc1nc2ccc(F)cc2s1`, 8.2%; to `CNC(=S)N/N=C/c1ccc(OCc2ccccc2)c(Br)c1`, 3.82%.
To `COc1ccc(/C=C(/NC(=O)c2ccc(C)cc2)c2nc3ccccc3[nH]2)cc1OC` belongs 46.6% (active); to `O=C(COC(=O)c1ccc(N2CCCC2=O)cc1)c1ccc(OC(F)F)cc1`, 2.55%; to `Cc1cc(C)c2c(-c3ccc(F)cc3)c(C#N)c(=O)n(C)c2n1`, 12.6%.
As for `COc1ccc(O)c(C(=O)c2cnc3onc(C(C)C)c3c2)c1`, the inhibition was 5.83%.
Next, `Cn1ccc(=Nc2ccc(NC(=O)c3ccc(N=c4ccn(C)c5ccc([N+](=O)[O-])cc45)cc3)cc2)cc1`: 13.7%; `CC(C)CN(CC(C)C)C(=O)CN1c2cccc3cccc(c23)S1(=O)=O`: -9.01%.
With `O=C(NCCCN1CCCCCC1)c1ccc(N2CCCC2=O)cc1`, the inhibition is 3.81%.
Regarding `Cc1cccc2nc(CNc3ccc(F)cc3)cn12`, the inhibition is 10.8%.
Next, `CCOC(=O)C1=C(O)/C(=C/c2cc(C)n(-c3ccccc3)c2C)N=C1C`: 2.64%; `C=CCOc1ccc(/C=N/n2cncn2)cc1OC`: 19.5%; `CCN(CC)c1ccc(/C=N/Nc2nc(C)cc(=O)[nH]2)cc1`: 37.7% (active).
As for `Cc1ccc(-c2nn(C(C)(C)C)c3ncnc(N)c23)cc1`, the inhibition is 11.5%.
With `Cc1cccc(C(C)C)c1NC(=O)COC(=O)C1CC(=O)N(Cc2ccccc2)C1` (centres undefined), the inhibition is -2.1%.
Next, `CCOC(=O)c1nc(Nc2ccc(C(=O)OC)cc2)c2ccccc2n1`: 33.2% (active); `CN1C(CC(=O)Nc2ccc(Br)cc2)c2ccccc2CC1(C)C` (centres undefined): 2.84%; `COc1ccccc1C(=O)Nc1ccnn1C1CCN(C(=O)C(C)(C)C)CC1`: 2.52%.
On to `CCC(C)Sc1nc2c(cnn2-c2ccc(F)cc2)c(=O)[nH]1` (centres undefined), for which the inhibition is 8.15%.
Next, `CCc1c(C)n([O-])c2c([n+]1=O)CCCCC2`: 6.72%; `CN1CCN(CCNC(=O)Nc2ccc([N+](=O)[O-])cc2)CC1`: 35.1% (active).
Next, `O=C1N=C(N2CCOCC2)CS1`: -6.56%; `O=C(NC1CCCCC1)C1CCC(CNS(=O)(=O)c2ccccc2)CC1` (centres undefined): -8.09%.
Next, `CC1CCN(C2=NC(=O)/C(=C/c3cn[nH]c3-c3ccccc3)S2)CC1`: 33.8% (active); `O=C(Nc1cnccn1)c1cccnc1`: -10.2%.
With `O=C(CNC(=O)C1COc2ccccc2O1)N/N=C/c1cc(Br)c(O)c(Br)c1` (centres undefined), the inhibition was 33.5% (active).
Next, `CCCN(CC(=O)Nc1ccccc1C)C(=O)c1ccc2[nH]c3c(c2c1)CC(C)CC3` (centres undefined): 18.2%; `CC1(C)CC(N(Cc2ccccc2)C(=O)Cc2ccccc2)CCO1` (centres undefined): -7.26%.
In the case of `OC(c1ccccc1)c1nc(-c2cnc3ccccc3c2)cs1` (centres undefined), the inhibition was -3.54%.
Next, `CN(C(=O)COC(=O)c1cc(=O)[nH]c2ccccc12)C1CCCCC1`: 10.5%; `CCOC(=O)/C=c1\s/c(=C\c2ccccc2OC)c(=O)n1CC(=O)N1CCOCC1`: 33.3% (active); `COc1ccc(C(=O)CCC(=O)Nc2cccnc2)c(OC)c1`: -6.9%.
To `Cc1cn(C)c(=O)n(C)c1=O` belongs -2.08%; to `COc1cc(OC)cc(-c2c(-c3ccc(F)cc3)c3cc(-c4ccc5cc[nH]c5c4)ccc3n2C)c1`, 43.2% (active); to `CCN(c1ccc(NC(=O)COC(=O)CCc2nc3ccccc3n2-c2ccccc2)cc1)C(C)C`, 8.52%.
Next, `O=C(Cn1cc2c(n1)CCCCC2)NCCN1CCOCC1`: -6.93%; `O=C(CCNC(=O)c1ccccc1)NN=Cc1ccc(Br)o1`: 8.77%.
As for `CC(C)(C)n1nnnc1C(c1ccccc1F)N1CCN(C(=O)c2ccco2)CC1` (centres undefined), the inhibition was -4.67%.
Regarding `CCOC(=O)C(C)n1cnc2c(nnn2-c2cccc(OC)c2)c1=O` (centres undefined), the inhibition is -6.44%.
To `CC(C)(C)NC(=O)CSc1nnc(NC(=O)CCc2ccccc2)s1` belongs 4.27%; to `CCCCC(=O)Nc1nc(C)c(-c2csc(Nc3ccc(Cl)cc3)n2)s1`, 11.2%.
On to `OC(c1nnc(-c2ccccc2)o1)c1cccs1` (centres undefined), for which the inhibition is -12.3%.
To `COCCCn1c(SCc2cccc(OC)c2)nc2cc(OC)c(OC)cc2c1=N` belongs -0.63%; to `CCCc1nc(N2CCN(C)CC2)c2sc(=S)n(-c3ccccc3)c2n1`, 11.9%.
Consider `COCCN1C(=O)C(=O)/C(=C(/O)c2ccc(S(=O)(=O)N3CCOCC3)cc2)C1c1ccc(O)c(OC)c1` (centres undefined), for which the inhibition is 5.9%.
As to `CCOC(=O)c1ccn(-c2nc(-c3ccco3)cc(C(F)(F)F)n2)n1`, the inhibition is 35.1% (active).
Take `CN(C(=O)CN1C(=O)S/C(=C\c2ccccc2F)C1=O)C1CCS(=O)(=O)C1` (centres undefined): the inhibition is 9.17%.
Take `CCOC(=O)c1sc(NC(=O)c2sc(C)nc2C)nc1C`: the inhibition is 34.6% (active).
Next, `O=c1[nH]c2c(c(=O)n1-c1ccccc1)CCO2`: 6.88%; `COc1ccc(NC(=O)N(C)C[C@H]2Oc3ncc(C#C[C@@H](C)O)cc3C(=O)N([C@H](C)CO)C[C@H]2C)cc1`: 1.42%; `CCOC(=O)c1sc(/N=C/Nc2nc(C)c(C(=O)OCC)s2)nc1C`: 0.95%.
As for `Fc1ccccc1/C=N/Nc1cc(N2CCCCC2)ncn1`, the inhibition is 18.5%.
With `Cc1c(NC(=O)C(C)OC(=O)c2c3c(nc4ccccc24)CCC(C)C3)c(=O)n(-c2ccccc2)n1C` (centres undefined), the inhibition is 3.38%.
Next, `CC(C)N=C1CCCC1C(=S)SSC(=S)C1CCCC1=NC(C)C` (centres undefined): 32.4% (active); `Cc1ccccc1OCCOc1ccc([N+](=O)[O-])cc1/C=N/n1cnnc1`: 3.11%; `CCCOc1cccc(C(=O)NCCCNC(=O)c2cccnc2)c1`: -5.19%.
Turning to `COc1ccccc1CNC(=O)COn1nnc2ccc(S(=O)(=O)N3CCOCC3)cc21`, the inhibition was -5.57%.
To `c1ccc(-n2nnnc2N2CCOCC2)cc1` belongs 2.54%; to `CCCN(c1ccc(C)cc1)c1nc(=O)c2cccnc2s1`, 8.86%.
Next, `COc1cc(/C=C/C(=O)OCC(=O)NCCCc2ccccc2)ccc1O`: 19.3%.
For `Cc1nc(-c2ccc(Cl)cc2)sc1C(=O)CBr`, the inhibition was 22.6%.
Next, `COC(=O)c1cc(C(=O)CSc2nc(C)cc(C)n2)ccc1O`: 31.6% (active).
Take `OC(c1ccccc1)c1nc(/C=C/c2ccc(C(F)(F)F)cc2)cs1` (centres undefined): the inhibition is 7.08%.
Take `O=C1NC(c2ccccc2)Cc2ccncc21` (centres undefined): the inhibition is 13.4%.
With `CN(C)c1ccc(C=NCCc2ccc(S(N)(=O)=O)cc2)cc1`, the inhibition was 54.4% (active).
Regarding `NS(=O)(=O)c1ccc(NC(=O)COC(=O)c2cc3ccccc3oc2=O)cc1`, the inhibition was 32.9% (active).
To `CN(C(=O)C1CCN(c2ncnc3c2nc2n3CCCCC2)CC1)C1CCCCC1` belongs -2.53%; to `C=CCn1c(CCNC(=O)c2cccs2)n[nH]c1=S`, -2.53%; to `C=CCCC(=O)Nc1nc(C)c(-c2csc(Nc3ccc(Cl)cc3)n2)s1`, 16.8%.
Next, `COCCN1C(=O)C(=O)/C(=C(/O)c2ccc(S(=O)(=O)N3CCCCC3)cc2)C1c1ccc(OC)c(OC)c1` (centres undefined): 33.3% (active).
Regarding `COc1cccc(C(=O)Nc2ccc3nc4n(c(=O)c3c2)CCCCC4)c1`, the inhibition is 13.4%.
